# Vaccinia mCherry = qHTS for Stage-Specific Inhibitors of Vaccinia Orthopoxvirus: mCherry Reporter Primary qHTS; Vaccinia virus mCherry reporter infection, fluorescence; 310,000 compounds, 0.63% hits; Potency, µM (top dose mostly 36.5 µM), for the others: top-dose activity change, negative = inhibition, most hits filed as inhibitors; calls by dose curve; tested in A549 cells; also: nearly all actives have a fitted effect of over 35% in size
# FMDV inh = High Throughput Screening for Foot and Mouth Disease Virus Antivirals | FMDV antiviral cell-based qHTS | Potency, µM (top dose mostly 57.9 µM), for inactives: top-dose activity change, negative = inhibition, usual class: inhibitors | 410,000 compounds, 1.2% hits | AID 1159524, 2015; calls by dose curve; tested in HEK293T cells; also: read-out not given here; nearly all actives have a fitted effect of over 45% in size
# Sm TGR block = qHTS Assay for the Inhibitors of Schistosoma Mansoni Peroxiredoxins; Schistosoma mansoni thioredoxin glutathione reductase (TGR), Q962Y6; purified TGR, DTNB reduction, TNB absorbance 405 nm; Potency, µM (doses to about 114 µM), for inactives: at the top dose activity change, negative = inhibition, usual class: inhibitors; 360,000 compounds, 3% hits; AID 485364, 2010; active = well fitted inhibition curve with a large enough effect; inconclusive = small, poorly fitted or top-dose-only effect; inactive = no such curve, though single readings can be large or run the other way; also: nearly all actives have a fitted effect of over 60% in size
#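 First, TGR (20 nM dispensed) and NADPH were mixed with compound. Second, a 15 min room-temperature incubation followed. Third, further NADPH and then DTNB were added to start the reaction. Finally, TNB absorbance was monitored kinetically.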
# Marburg entry inh = qHTS for inhibitors of binding or entry into cells for Marburg Virus; Marburg virus pseudotyped entry inhibition, cell reporter; Potency, µM (top dose mostly 37.8 µM), for the others: top-dose activity change, negative = inhibition, most hits filed as inhibitors; 300,000 compounds, 1.8% hits; AID 540276, 2011; calls by dose curve; tested in HEK293 cells
# LASV entry inh = qHTS for Inhibitors of binding or entry into cells for Lassa Virus. Lassa virus pseudotype entry inhibition, cell reporter. Potency, µM (series often up to 37.9 µM), for inactives: top-dose activity change, negative = inhibition, usual class: inhibitors. 300,000 compounds, 1.2% hits; calls by dose curve; tested in HEK293 cells; also: nearly all actives have a fitted effect of over 50% in size
# Vaccinia Venus = qHTS for Stage-Specific Inhibitors of Vaccinia Orthopoxvirus: Venus Reporter Primary qHTS; 330,000 compounds, 0.46% hits; Vaccinia virus Venus reporter expression, fluorescence; Potency, µM (doses to about 36.5 µM), for the others: at the highest dose activity change, negative = inhibition, most hits filed as inhibitors; AID 720580, 2013; calls by dose curve; tested in A549 cells; also: nearly all actives have a fitted effect of over 30% in size
# Starred values were filed as active, the others as inactive; i = inactive; ? = inconclusive; . = no result shown; [ ] = another dose, or the depositor's remark. Hits are enriched below; roughly 5.4% of the tested compounds scored in any of these assays. % is scaled to controls: 0 for no effect and ±100 for the full control effect; potency is read from the fitted curve at half-maximal effect.
SMILES,Vaccinia mCherry,FMDV inh,Sm TGR block,Marburg entry inh,LASV entry inh,Vaccinia Venus
COc1ccccc1NC(=O)CSc1oc(-c2ccc(F)cc2)nc1S(=O)(=O)c1ccc(Br)cc1,14µM*,-11%,5%,4%[46.1 µM],10%[46.1 µM],?
Cc1ccccc1-n1nc(CO)c(C(=O)NCC(c2ccccc2)c2ccccc2)n1,-12%,13µM*,5%,-28%[46.1 µM],?,-23%
COc1ccc(C(=O)Nc2ccc(Cl)c(S(=O)(=O)N3CCOCC3)c2)cc1,i,25µM*,.,?,?,-3%
CC12Cc3cn[nH]c3C=C1CCC1C2CCC2(C)C1CCC2(C)O (stereo unspecified),-12%,-14%,.,-12%[46.1 µM],-10%[46.1 µM],3%
COc1ccc(C(=O)NNC(=O)c2ccccn2)cc1,.,1.8µM*,1%,?,?,.
Cc1cc(C(=O)O)ccc1N/C=C1\CCCC(C)C1=O (stereo unspecified),.,?,1%,7.9µM*,13µM*,-26%
COc1cc(CN2CCOc3ccc(CN4CCC(O)(c5cccnc5)CC4)cc3C2)ccc1F,-13%,1%,.,.,.,-1%
Cc1ccc(NC2=Nc3ccccc3CS2)cc1,.,-28%,-1%,10µM*,?,-19%
O=C(CSc1nc2ccccc2c(=O)n1-c1ccccc1)N1CCc2ccccc2C1,-12%,?,-7%,?,10µM*,-25%
CCC(=O)c1ccc(OCC(O)CN(C)C2CCCCC2)cc1 (stereo unspecified),.,0%,-3%,?,2%,-13%
CCOc1cc(C(C(=O)NCC2CCCO2)N(C(=O)Cn2nnc3ccccc32)c2ccc(OC)c(OC)c2)ccc1O (stereo unspecified),-3%,0%,32µM*,-4%[46.1 µM],.,1%
CC1CCOC(c2coc3ccccc3c2=O)O1 (stereo unspecified),i,9%,-7%,?,?,-10%
COCCn1c(C)cc(O)c(C(c2ccccc2OC)N2CCCCC2)c1=O (stereo unspecified),-10%,-9%,10µM*,.,?,-6%
COc1cc(CNCc2ccco2)cc(OC)c1O,-11%,-7%,16µM*,-13%[46.1 µM],5%[46.1 µM],-16%
N#Cc1ccc(-c2csc(NNC(=O)c3ccccc3)n2)cc1,?,-13%,-7%,10µM*,?,12%
CCOc1cc(N2CCOCC2)c(OCC)cc1NC(=O)COc1ncnc2ccccc12,.,-9%,-33%,-35%,-18%,.
Cc1ccc(C(=O)N2CC(C)SC2=Nc2cccc(S(=O)(=O)N(C)C)c2)cc1 (stereo unspecified),?,-19%,-25%,-12%,3.2µM*,?
O=C(Nc1ccc(Cl)c(S(=O)(=O)N2CCOCC2)c1)c1cc(-c2ccccn2)nc2ccccc12,i,-26%,-9%,?,?,-15%
CN1CCN(C(=O)C2=C[C@@H](c3ccccc3)C[C@@H](OCc3ccc(CO)cc3)O2)CC1,-25%,-10%,40µM*,.,.,-15%
CCOC(=O)c1ccc(NC(=S)N(CCCN2CCN(C)CC2)Cc2cccs2)cc1,-14%,9%,13%,?,.,-17%
COC(=O)CC=C[C@@H](C)[C@H](NC(=O)OCC(Cl)(Cl)Cl)c1cccc(OC)c1,.,.,.,-8%[14.2 µM],.,.
Cc1ccc(Sc2c(C)nn(-c3ccccc3)c2OC(=O)C(C)(C)C)cc1,-5%,0%,2%,-28%[46.1 µM],21%[46.1 µM],7%
C=CCSC1=NN2CCS(=O)(=O)N=C2S1,i,8%,7%,?,-10%[46.1 µM],-7%
CCN(CC)C(=O)CC(c1ccc(F)cc1)c1ccco1 (stereo unspecified),.,-23%,28µM*,-28%[46.1 µM],-4%,-6%
Cc1nc2n(c(=O)c1CCN1CCC(c3noc4cc(F)ccc34)CC1)CCC[C@H]2O,-7%,.,.,.,.,-8%
SMILES,Vaccinia mCherry,FMDV inh,Sm TGR block,Marburg entry inh,LASV entry inh,Vaccinia Venus
O=C(N/N=C/c1ccccn1)c1cc(-c2ccc(Br)s2)[nH]n1,-28%,-26%,1%,?,.,-29%
COCCS(=O)(=O)N(Cc1ccccc1)[C@H](C(=O)OC)C(C)C,i,-23%,.,.,.,-5%
COc1cc(Cl)c(NC(=O)CN2C(=O)c3cccnc3Sc3ccccc32)c(OC)c1,?,-2%,-6%,-3%[46.1 µM],0%[46.1 µM],?
COc1ccc(C)cc1NC(=O)c1cc2c(s1)-c1ccccc1SC2,-4%,-2%,3%,4%[46.1 µM],26%[46.1 µM],-6%
CCC1C(=O)NCCN1Cc1ccc2c(c1)CN(Cc1cccc(OC)c1)CCO2 (stereo unspecified),-2%,3%,.,.,.,4%
Cc1nc(C)n(CC(=O)NCC2Cc3cc(-c4ccsc4)cc(Cl)c3O2)n1 (stereo unspecified),-7%,-7%,.,.,.,-5%
CC(=O)Nc1ccc(N2CCOCC2)c(S(=O)(=O)Nc2ccccc2Cl)c1,-8%,52%,.,.,.,-19%
CC(C)=CCC12CC3[C@@H](O)C(C(=O)c4ccccc4)(C1=O)C(=O)C(CC=C(C)C)(C2=O)C3(C)C (stereo partly specified),.,.,.,-26%[14.2 µM],?,.
Cc1ccc(C2C(C(=O)c3sc(C)nc3C)=C(O)C(=O)N2CCN2CCOCC2)o1 (stereo unspecified),.,-18%,40µM*,18%,-9%,-2%
O=S(=O)(c1ccc2c(c1)OCCO2)C1CCC(O)CC1 (stereo unspecified),.,.,3%,.,.,.
CCN1CCN(C(c2cccnc2)c2c(NC(=O)c3ccco3)sc(C)c2C)CC1 (stereo unspecified),.,-6%,20µM*,.,.,.
Cc1ccc2nc(N/N=C\c3ccc([N+](=O)[O-])o3)nc(-c3ccccc3)c2c1,.,-29%,0%,10µM*,?,-11%
CCn1c2c(c(=O)n3ncc(C(=O)N4CCN(c5ccc(C(C)=O)cc5)CC4)c13)CN(Cc1ccc(OC)cc1)CC2,-24%,20µM*,-4%,.,10µM*,-17%
O=C(OC1CCCCC1)c1ccc2c(c1)C1C=CCC1C(C(=O)O)N2 (stereo unspecified),.,.,3.2µM*,-3%,.,.
CCCCCCC[n+]1ccc(/C=C/c2c(C)[nH]c3ccccc23)cc1,28µM*,.,.,.,.,256%
Cc1ccc2[nH]c(C(=O)N/N=C/c3ccccc3C(=O)O)c(-c3ccccc3)c2c1,.,-15%,0%,.,.,.
O=C(O)CCNC(=O)/C(=C/c1ccco1)NC(=O)c1ccco1,.,-3%,-24%,.,.,.
Cc1ccccc1-c1noc(-c2ccc(N3CCN(C)CC3)c([N+](=O)[O-])c2)n1,-8%,?,0%,22%[46.1 µM],-2%[46.1 µM],-7%
O=C1NC(=Nc2ccc3ccccc3c2)S/C1=C/c1ccco1,.,29%,28µM*,.,.,.
COc1cccc(NC(=O)CSc2nc(=O)n(Cc3cccnc3)c3c2CCC3)c1,-14%,25%,1%,.,-4%[46.1 µM],-3%
CCC1CN(C(=O)Nc2cccc3c2CCCC3)c2ccccc2O1 (stereo unspecified),-7%,?,26%,.,3%[46.1 µM],-12%
COc1cc(/C=N/N=C2/NC(=O)C(c3ccccc3)S2)ccc1O (stereo unspecified),-19%,29%,-9%,15%,4.5µM*,-17%
